The target of assay [1] is Lysosomal acid glucosylceramidase (Homo sapiens) (UniProt P04062). Briefly: Glucocerebrosidase-p2 (AID 348; in the data active = potency below about 10 µM; note: potency is the fitted concentration of half-maximal effect). The conditions noted are these: purified GBA, blue fluorogenic substrate, 40 min. The procedure, abridged: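 Normal human glucocerebrosidase (0.2 nM) with blue fluorogenic substrate (80 uM final) in citrate/phosphate pH 5.9 with 10mM sodium taurocholate, 0.01% tween-20; 40 min RT, NaOH/glycine stop; fluorescence Ex 365/Em 440; AC50 from a titration from 0.6 nM upwards.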

The nature of assay [2]: AP1 Signaling Pathway (AID 357; active = well fitted curve in either direction with a large enough effect, not every such curve was filed as active;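 note: ME-180 reporter cells stimulated with EGF at its EC50 level; % is set by controls: 0 for no effect and ±100 for the full control effect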). Particulars: ME-180 AP-1-bla reporter, EGF-induced, beta-lactamase ratio, 5 h; at 7.69 µM (top of the series) unless noted. The procedure, abridged: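 AP-1-bla ME-180 cells, Opti-MEM + 0.5% dialyzed FBS, plated overnight 37 °C. Cpd titration + EC50 EGF, 5 h 37 °C. CCF4 2.5 h RT; ex 405, em 460/530 ratio → %activity, AC50.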
The target of assay [3] is Cytochrome P450 1A2 (Homo sapiens) (UniProt P05177). Nature of the assay: p450-cyp1a2 (AID 410; calls by dose curve; note: potency is the fitted concentration of half-maximal effect). Particulars: recombinant CYP1A2, luciferin-ME demethylation, luminescence; series mostly up to 57 µM. The procedure, abridged: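 20nM CYP1A2, 100uM Luciferin-ME (=Km), 100mM KPO4; cpd 10 min RT; +NADPH regen, 60 min RT; stop/detect 20 min; luminescence. Normalized to furafylline 57 uM = full inhibition.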

Assay [4] in a line: NFAT Signaling Pathway (AID 444; active = well fitted curve in either direction with a large enough effect, not every such curve was filed as active;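 note: carbachol stimulus at about its EC50 of 1 µM final; % is set by controls: 0 for no effect and ±100 for the full control effect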). The conditions noted are these: Jurkat NFAT-bla M1, carbachol, beta-lactamase ratio, 5 h; at 7.69 µM (top of the series) unless noted. In outline: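 Jurkat cells with NFAT-driven β-lactamase reporter and co-expressed M1 receptor, stimulated with carbachol (final 1 uM, ~EC50), compound titration, 5 h at 37 °C. CCF4 loaded 1 h at RT; 460/530 nm ratio gave %activity and AC50.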

Assay [5] in a line: Stat Signaling Pathway (AID 446; active = well fitted curve in either direction with a large enough effect, not every such curve was filed as active;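 note: ME-180 cervical cancer cells given 40 pM IL-6 alongside compound; SIE-controlled beta-lactamase reporter measured as 460/530 nm FRET emission ratio; % is set by controls: 0 for no effect and ±100 for the full control effect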). Particulars: ME-180 (cervical carcinoma) SIE beta-lactamase reporter, IL-6 stimulated, 5 h; at 7.69 µM (top of the series) unless noted. The procedure, abridged:
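Compound effects on IL-6-induced STAT reporter activity were measured in ME-180 cells. After overnight culture, cells were co-treated with 40 pM IL-6 for 5 hrs before beta-lactamase substrate loading at room temperature.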

Assay [6] deals with Glucocorticoid receptor (Homo sapiens) (UniProt P04150). Briefly: GR-GFP Redistribution (AID 450;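 active = compounds whose dose series gives a full or clear partial fitted curve of increased nuclear translocation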; note: potency is the fitted concentration of half-maximal effect). Particulars: U2OS GR-GFP nuclear translocation, laser cytometry, 2 h.
Assay [7] shares this target. Briefly: GR-EFC Redistribution (AID 451; calls by dose curve; note: potency is the fitted concentration of half-maximal effect). Particulars: CHO-K1 GR-EFC translocation, beta-gal luminescence, 2 h. The procedure, abridged: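 CHO-K1 cells expressing nuclear EA and GR-ED fragments of b-gal; compounds titrated up to 46 uM final, 2 h at 37 C. GR nuclear translocation read as complemented b-gal luminescence after 1 h RT detection.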
Assay [8] deals with Mitogen-activated protein kinase 10 (Mus musculus) (UniProt Q61831). Nature of the assay: JNK3 AlphaScreen Assay (AID 530; active = well fitted curve in either direction with a large enough effect, not every such curve was filed as active;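 note: kinase came from lysate of stimulated human HepG2 cells; signal reports phosphorylation of biotinylated GST-cJun 1-79 at Ser73 with 10 µM ATP; % is set by controls: 0 for no effect and ±100 for the full control effect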). Particulars: JNK3 lysate, c-Jun phosphorylation; series mostly up to 57.1 µM. In outline: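 HepG2 lysate (IL-1b/TNFa pre-activated) + biotin-GST-cJun 1-79 + anti-pSer73 cJun; cpd titration, 15 min RT; ATP 10 uM start; Tris pH 7.6, MgCl2, DTT, vanadate; beads in EDTA buffer; AlphaScreen.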
(Bead proximity is the source of the signal in Alpha formats.)

Assay [9] deals with 3',5'-cyclic-AMP phosphodiesterase 4B (Homo sapiens) (UniProt Q07343). Briefly: qHTS Assay for Inhibitors of PDE-IV (AID 607; active = well fitted activation curve with a large enough effect in the main read-out, with a control signal flat, not every such curve was filed as active; note: % of control where 0% means no effect). The conditions noted are these: HEK293 ACTOne CNG channel cells, membrane potential fluorescence; series mostly up to 22.9 µM. The procedure, abridged: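 ACTOne HEK293 cells carry a modified cAMP-gated CNG channel and express endogenous PDE4; plated 1000 cells/well, compounds up to 22.9 uM final. Membrane-potential dye fluorescence (ex 535/em 590) was read; parental cells received 10 uM forskolin + 100 uM RO 20-1724.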
In general terms: qHTS replaces the single test concentration by a dilution series.

For assay [10], the target named is Cytochrome P450 3A4 (Homo sapiens) (UniProt P08684). Briefly: qHTS Assay for Inhibitors and Substrates of Cytochrome P450 3A4 (AID 884). Note: potency is the fitted concentration of half-maximal effect; nearly all actives have a fitted effect of over 50% in size. Particulars: recombinant CYP3A4, Luciferin-PPXE luminescence; series mostly up to 57.1 µM. The procedure, abridged:
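Luminescent readout of luciferin produced by CYP3A4 (20 nM) dealkylation of Luciferin-PPXE, 25 uM (its KM). NADPH-driven reaction ran 60 min at RT after 10 min compound preincubation; data scaled to 57 uM ketoconazole as 100% inhibition.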

For assay [11] the target is unchanged. Nature of the assay: qHTS Assay for Activators of Cytochrome P450 3A4 (AID 885). Note: nearly all actives have a fitted effect of over 65% in size. The conditions noted are these: recombinant CYP3A4, Luciferin-PPXE luminescence, 60 min; series mostly up to 57.1 µM. In outline: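 CYP3A4 activity: Luciferin-PPXE O-dealkylation, 25uM substrate, 200mM KPO4, RT throughout. Read-out is luciferase luminescence; higher values reflect activation.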

Assay [12] concerns the target Dual specificity protein kinase CLK4 (Homo sapiens) (UniProt Q9HAZ1). Nature of the assay: qHTS Assay for Inhibitors of CDC-like Kinase 4 (Kinase-Glo Assay) (AID 1770). Note: % is set by controls: 0 for no effect and ±100 for the full control effect; nearly all actives have a fitted effect of over 65% in size. The conditions noted are these: recombinant Clk4, Kinase-Glo ATP depletion luminescence; series mostly up to 66.7 µM. In outline: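 Substrate mix (RS peptide 100 uM, ATP 1 uM) dispensed, compound pinned in, then Clk4 added to 25 nM final. Incubated 4.5 h at RT; Kinase-Glo reagent added, luminescence read after 5 min.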

Assay [13] has the same target. Nature of the assay: qHTS Assay for Inhibitors of CDC-like Kinase 4 (ADP-Glo Assay) (AID 1771). Note: % is set by controls: 0 for no effect and ±100 for the full control effect; nearly all actives have a fitted effect of over 70% in size. Particulars: recombinant CLK4, ADP-Glo luminescence; series mostly up to 80 µM. The procedure, abridged:
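25 nM Clk4, 100 uM RS peptide, 1 uM ATP (final); 2 mM MgCl2, 0.5 mM EGTA, 2.5 mM DTT, 0.01% Triton X-100; 1 hr RT. ADP-Glo readout: ATP depletion 45 min, conversion/luciferase 30 min, luminescence.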

For assay [14] the target is unchanged. Briefly: qHTS Assay for Inhibitors of CDC-like Kinase 4 (ADP-FP Assay) (AID 1795).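 Note: recombinant human CLK4 phosphorylating RS repeat peptide at 1 µM ATP; % is set by controls: 0 for no effect and ±100 for the full control effect; nearly all actives have a fitted effect of over 60% in size.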 Particulars: Transcreener ADP fluorescence polarization; series mostly up to 50 µM. The procedure, abridged:
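Clk4 6.25 nM; RS peptide 100 uM; ATP 1 uM; 25 mM Tris pH 7.5, 10 mM MgCl2; 1 h reaction. ADP detected via antibody/orange tracer FP displacement; TG003 positive control.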

In assay [15] the target is Ubiquitin carboxyl-terminal hydrolase 1 (Homo sapiens) (UniProt O94782). Nature of the assay: Inhibitors of USP1/UAF1: Pilot qHTS (AID 504865).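 Note: rhodamine fluorescence freed from ubiquitin-rhodamine substrate followed over time; top concentration of the series differs between compounds; % is set by controls: 0 for no effect and ±100 for the full control effect; nearly all actives have a fitted effect of over 35% in size.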 The conditions noted are these: purified USP1/UAF1, Ub-rhodamine cleavage fluorescence; series mostly up to 54.9 µM. The procedure, abridged:
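In 50mM HEPES pH 7.8 containing 0.5mM EDTA, 1mM TCEP, 0.1 mg/ml BSA and 0.01% Tween-20, 1nM USP1/UAF1 is exposed to compound for 15 min, then Ub-Rho (150nM final) is added and fluorescence is read over time.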

The nature of assay [16]: Primary qHTS for small molecule stabilizers of the endoplasmic reticulum resident proteome: Secreted ER Calcium Modulated Protein (SERCaMP) assay (AID 1508630). Note: % is set by controls: 0 for no effect and ±100 for the full control effect. The conditions noted are these: SH-SY5Y GLuc-SERCaMP (Gaussia luciferase released on ER calcium loss) secretion, thapsigargin, luminescence; series mostly up to 38.4 µM. The procedure, abridged: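 The SH-SY5Y reporter protocol was run at 3 concentrations up to 38.3 uM (primary) or 11 concentrations (follow-up): 16 h compound, 100 nM thapsigargin for 4 h, then extracellular luciferase luminescence.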

Unmarked numbers belong to inactive results. Records with an inconclusive call do not appear. Activity calls are given as the source filed them. Unless noted, calls come from the whole dose curve; as a rule, active = well fitted curve in the direction sought with a large enough effect; inconclusive = small, poorly fitted or top-dose-only effect, or another doubt; inactive = no such curve, though single readings can be large; an effect the other way counts as inactive or inconclusive.

Chain of Cytochrome P450 3A4 (Homo sapiens) (P08684 whole entry, looked up): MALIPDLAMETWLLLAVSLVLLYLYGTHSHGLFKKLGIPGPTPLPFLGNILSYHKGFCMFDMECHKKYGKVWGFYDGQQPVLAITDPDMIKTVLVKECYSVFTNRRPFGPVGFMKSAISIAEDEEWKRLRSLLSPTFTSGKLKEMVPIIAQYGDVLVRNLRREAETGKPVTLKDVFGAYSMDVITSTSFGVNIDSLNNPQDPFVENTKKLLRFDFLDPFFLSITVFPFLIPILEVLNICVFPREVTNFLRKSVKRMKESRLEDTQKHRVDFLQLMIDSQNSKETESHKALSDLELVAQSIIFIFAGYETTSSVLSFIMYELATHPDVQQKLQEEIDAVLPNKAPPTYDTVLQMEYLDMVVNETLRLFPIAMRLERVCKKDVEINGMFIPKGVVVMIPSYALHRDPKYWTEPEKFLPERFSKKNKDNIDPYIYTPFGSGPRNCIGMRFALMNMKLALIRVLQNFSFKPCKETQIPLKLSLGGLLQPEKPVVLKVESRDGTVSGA
Chain of Cytochrome P450 1A2 (Homo sapiens) (P05177 whole entry, looked up): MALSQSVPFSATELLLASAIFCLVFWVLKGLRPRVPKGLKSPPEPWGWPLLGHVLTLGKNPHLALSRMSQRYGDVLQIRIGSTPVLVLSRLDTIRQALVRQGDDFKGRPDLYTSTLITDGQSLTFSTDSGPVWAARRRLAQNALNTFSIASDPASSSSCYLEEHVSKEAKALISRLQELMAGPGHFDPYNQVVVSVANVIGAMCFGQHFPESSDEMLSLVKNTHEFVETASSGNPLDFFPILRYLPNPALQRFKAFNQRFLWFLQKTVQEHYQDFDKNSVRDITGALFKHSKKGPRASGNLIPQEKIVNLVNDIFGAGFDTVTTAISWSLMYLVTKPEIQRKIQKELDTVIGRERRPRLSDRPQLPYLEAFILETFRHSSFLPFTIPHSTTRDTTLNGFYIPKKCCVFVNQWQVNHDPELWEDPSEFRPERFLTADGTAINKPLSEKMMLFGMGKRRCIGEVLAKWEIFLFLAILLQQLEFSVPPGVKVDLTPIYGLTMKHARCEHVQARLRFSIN
Chain of Dual specificity protein kinase CLK4 (Homo sapiens) (Q9HAZ1 whole entry, looked up): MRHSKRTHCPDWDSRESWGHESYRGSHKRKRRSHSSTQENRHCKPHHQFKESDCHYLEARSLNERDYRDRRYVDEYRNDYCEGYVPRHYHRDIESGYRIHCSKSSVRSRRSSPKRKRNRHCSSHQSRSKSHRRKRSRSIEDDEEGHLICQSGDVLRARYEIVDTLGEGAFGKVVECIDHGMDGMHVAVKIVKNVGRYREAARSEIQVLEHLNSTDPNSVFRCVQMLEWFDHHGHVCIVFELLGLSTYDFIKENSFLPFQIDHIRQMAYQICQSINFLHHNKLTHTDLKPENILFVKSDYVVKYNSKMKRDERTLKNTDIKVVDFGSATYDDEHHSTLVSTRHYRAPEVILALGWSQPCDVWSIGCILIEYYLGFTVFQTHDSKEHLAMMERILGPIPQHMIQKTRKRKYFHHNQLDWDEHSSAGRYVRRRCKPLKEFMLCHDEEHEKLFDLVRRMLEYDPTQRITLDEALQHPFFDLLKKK
Chain of Glucocorticoid receptor (Homo sapiens) (P04150 whole entry, looked up, the tested form may be a part): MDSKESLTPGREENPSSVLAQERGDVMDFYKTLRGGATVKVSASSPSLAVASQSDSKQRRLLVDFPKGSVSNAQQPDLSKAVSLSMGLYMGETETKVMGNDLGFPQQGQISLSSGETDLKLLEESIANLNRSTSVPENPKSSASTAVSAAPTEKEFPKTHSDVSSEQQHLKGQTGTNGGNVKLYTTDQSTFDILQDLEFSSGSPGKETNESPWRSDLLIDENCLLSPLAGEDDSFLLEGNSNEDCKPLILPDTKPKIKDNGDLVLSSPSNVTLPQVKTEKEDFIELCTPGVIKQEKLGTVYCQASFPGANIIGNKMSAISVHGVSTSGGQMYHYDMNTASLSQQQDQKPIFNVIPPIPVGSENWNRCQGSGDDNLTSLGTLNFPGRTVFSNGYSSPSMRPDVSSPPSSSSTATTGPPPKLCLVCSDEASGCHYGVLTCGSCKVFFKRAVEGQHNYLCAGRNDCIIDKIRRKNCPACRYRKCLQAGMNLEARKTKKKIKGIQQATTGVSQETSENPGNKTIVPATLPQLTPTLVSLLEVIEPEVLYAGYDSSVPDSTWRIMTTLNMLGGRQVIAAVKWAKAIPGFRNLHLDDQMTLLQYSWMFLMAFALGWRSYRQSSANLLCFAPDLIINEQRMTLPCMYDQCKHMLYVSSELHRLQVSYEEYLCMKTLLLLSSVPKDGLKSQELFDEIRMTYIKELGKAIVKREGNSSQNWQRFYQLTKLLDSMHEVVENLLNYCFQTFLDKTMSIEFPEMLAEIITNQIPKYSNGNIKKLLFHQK
Chain of Lysosomal acid glucosylceramidase (Homo sapiens) (P04062 whole entry, looked up): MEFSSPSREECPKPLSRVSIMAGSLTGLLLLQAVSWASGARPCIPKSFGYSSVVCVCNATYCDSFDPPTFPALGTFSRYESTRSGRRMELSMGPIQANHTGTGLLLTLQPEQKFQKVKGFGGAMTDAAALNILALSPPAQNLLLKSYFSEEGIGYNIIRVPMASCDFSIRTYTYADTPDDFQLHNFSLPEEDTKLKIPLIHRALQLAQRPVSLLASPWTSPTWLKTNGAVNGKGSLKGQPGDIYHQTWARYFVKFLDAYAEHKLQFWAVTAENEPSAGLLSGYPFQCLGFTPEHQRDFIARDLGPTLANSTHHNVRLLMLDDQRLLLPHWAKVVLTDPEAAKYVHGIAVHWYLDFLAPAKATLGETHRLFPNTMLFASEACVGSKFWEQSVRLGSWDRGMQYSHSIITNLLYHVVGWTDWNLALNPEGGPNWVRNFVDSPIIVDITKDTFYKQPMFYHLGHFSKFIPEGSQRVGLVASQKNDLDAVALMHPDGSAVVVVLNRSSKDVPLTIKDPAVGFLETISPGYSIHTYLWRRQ
Chain of Ubiquitin carboxyl-terminal hydrolase 1 (Homo sapiens) (O94782 whole entry, looked up): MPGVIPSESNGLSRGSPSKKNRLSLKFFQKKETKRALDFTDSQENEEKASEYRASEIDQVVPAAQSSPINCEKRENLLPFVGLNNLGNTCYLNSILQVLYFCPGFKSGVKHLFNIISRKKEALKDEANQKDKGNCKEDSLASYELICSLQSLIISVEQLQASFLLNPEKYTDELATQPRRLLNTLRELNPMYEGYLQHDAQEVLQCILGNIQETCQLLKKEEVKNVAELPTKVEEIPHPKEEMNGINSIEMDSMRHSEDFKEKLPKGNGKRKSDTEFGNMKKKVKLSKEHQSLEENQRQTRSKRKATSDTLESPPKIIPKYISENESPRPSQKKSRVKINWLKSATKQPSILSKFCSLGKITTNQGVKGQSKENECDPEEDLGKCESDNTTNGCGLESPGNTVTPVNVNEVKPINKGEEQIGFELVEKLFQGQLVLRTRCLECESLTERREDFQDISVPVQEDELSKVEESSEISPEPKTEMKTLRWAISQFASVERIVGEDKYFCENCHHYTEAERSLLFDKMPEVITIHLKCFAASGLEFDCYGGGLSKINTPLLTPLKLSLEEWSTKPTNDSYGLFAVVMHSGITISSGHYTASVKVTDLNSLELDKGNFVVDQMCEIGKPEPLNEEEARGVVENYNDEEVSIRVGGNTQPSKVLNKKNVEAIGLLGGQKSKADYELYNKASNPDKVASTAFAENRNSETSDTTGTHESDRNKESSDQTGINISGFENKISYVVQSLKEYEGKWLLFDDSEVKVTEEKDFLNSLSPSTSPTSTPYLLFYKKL
Chain of 3',5'-cyclic-AMP phosphodiesterase 4B (Homo sapiens) (Q07343 whole entry, looked up): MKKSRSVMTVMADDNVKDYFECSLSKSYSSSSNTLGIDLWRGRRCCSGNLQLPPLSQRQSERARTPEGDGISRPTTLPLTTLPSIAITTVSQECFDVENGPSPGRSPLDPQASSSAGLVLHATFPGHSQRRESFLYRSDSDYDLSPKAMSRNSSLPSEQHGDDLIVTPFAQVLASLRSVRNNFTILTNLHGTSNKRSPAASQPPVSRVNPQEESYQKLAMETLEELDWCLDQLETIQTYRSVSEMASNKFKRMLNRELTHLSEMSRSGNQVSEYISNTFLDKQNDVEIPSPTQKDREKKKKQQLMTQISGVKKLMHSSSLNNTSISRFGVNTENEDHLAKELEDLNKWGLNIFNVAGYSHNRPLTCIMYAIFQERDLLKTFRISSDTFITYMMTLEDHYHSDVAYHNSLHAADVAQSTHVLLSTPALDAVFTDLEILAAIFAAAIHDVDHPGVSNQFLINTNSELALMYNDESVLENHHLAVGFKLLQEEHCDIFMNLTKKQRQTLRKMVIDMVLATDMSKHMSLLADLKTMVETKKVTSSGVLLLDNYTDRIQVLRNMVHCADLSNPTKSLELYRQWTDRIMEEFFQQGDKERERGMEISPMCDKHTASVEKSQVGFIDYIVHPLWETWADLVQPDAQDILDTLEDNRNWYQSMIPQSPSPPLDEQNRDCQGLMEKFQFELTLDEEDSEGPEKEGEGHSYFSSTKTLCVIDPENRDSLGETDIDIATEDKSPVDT

Turning to `COc1cccc(Cn2c(=O)c(CCc3ccccc3)nc3cncnc32)c1`, the Potency in assay [1] is > 11.4 µM; in assay [3], 12.6 µM (active); in assay [6], > 9.22 µM; in assay [7], > 46 µM; in [10], 2.51 µM (active). In addition, the activity change, negative = inhibition is -12.1% in assay [2] and -7.87% in assay [4]. For the same compound, the activity, negative = inhibition in [5] was -9.09%. In addition, the Potency result in [8], in assay [9], in assay [11], in assay [12], in assay [13] and in [14] was “inactive” throughout. Also, the Potency result in [15] is “inactive”. For the same compound, the outcome in assay [16] was inactive.
For the compound `Cn1c(=O)c(-c2ccc(F)c(F)c2)nc2cncnc21`, the Potency in assay [1] is > 11.4 µM; in [3], 0.158 µM (active); in assay [6], > 9.22 µM; in [7], > 46 µM. Also, the figures for the activity change, negative = inhibition in assay [2] and in assay [4] were 10% and -5.02%, respectively. The activity, negative = inhibition in assay [5] is -7.37%. For the same compound, the Potency entry in assay [8], in [9], in assay [11], in assay [12], in assay [13] and in [14] was “inactive” throughout. Moreover, in assay [15], the Potency entry was “inactive”. Besides, the outcome in assay [16] was inactive.
Take `O=c1c(-c2cccc(Cl)c2)nc2cncnc2n1C1CC1`: the Potency in assay [1] is > 11.4 µM; in [3], 0.631 µM (active); in [6], > 9.22 µM; in assay [7] it was > 46 µM. The results for the activity change, negative = inhibition in [2] and in [4] were -20.9% and -7.65%, respectively. Moreover, the activity, negative = inhibition in assay [5] was -4.14%. The Potency result in assay [8], in [9], in [11], in assay [12], in [13] and in assay [14] was “inactive” in each case. In assay [15], the Potency entry is “inactive”. The outcome in assay [16] was inactive.
Turning to `CNc1ncncc1-c1ccccc1C`, the Potency is > 11.4 µM in [1]; 12.6 µM (active) in assay [3]; > 46 µM in assay [6]; > 46 µM in [7]; 0.631 µM (active) in assay [10]. The activity change, negative = inhibition in assay [2] was 7.16%; in [4], 9.64%. For the same compound, in assay [5], the activity, negative = inhibition was 2.49%. The Potency result in assay [8], in assay [9], in assay [11], in [12], in [13] and in [14] was “inactive” in each case. Further, the Potency entry in [15] was “inactive”. Moreover, the result in assay [16] was inactive.
In the case of `CN(C)C(=O)c1ccc(-c2nccc(NCc3ccccc3)n2)cc1`, the Potency in [1] was > 11.4 µM; in assay [3], 15.8 µM (active); in assay [6], > 46 µM; in assay [7] it was > 46 µM. Also, the activity change, negative = inhibition was -2.34% in assay [2] and 15.6% in assay [4]. The activity, negative = inhibition in assay [5] was -5.63%. In addition, the Potency result in [8], in assay [9], in assay [11], in assay [12], in assay [13] and in [14] was “inactive” throughout. The Potency result in assay [15] was “inactive”. Further, the outcome in assay [16] was inactive.
With `Cc1cccc(CNc2ncncc2-c2ccc(C(=O)N(C)C)cc2)c1`, the Potency in assay [1] was > 11.4 µM; in [3], 15.8 µM (active); in assay [6] it was > 46 µM; in assay [7], > 46 µM; in assay [10], 0.631 µM (active). The activity change, negative = inhibition in [2] is -19%; in [4], 11.4%. Also, the activity, negative = inhibition in assay [5] was 1.97%. Besides, the Potency entry in [8], in [9], in [11], in assay [12], in [13] and in assay [14] was “inactive” in each case. Also, the Potency result in [15] was “inactive”. Besides, the result in assay [16] was inactive.

(Values after PubChem BioAssay (NCATS).)
